# Bioassay records as filed in PubChem.
# Most compounds without a hit are left out; they make up all but 2.8% or so of the library.
# WRN inhibitor: qHTS for Inhibitors of WRN Helicase; Bifunctional 3'-5' exonuclease/ATP-dependent helicase WRN (Homo sapiens), Q14191; actives 0.46% (n = 360,000); WRN helicase unwinding, fluorescent forked duplex, kinetic; AID 651768, 2012; Potency, µM (titrated, usually from 114 µM), for inactives: at the top dose activity change, negative = inhibition, most hits filed as inhibitors; also: potency is read from the fitted curve at half-maximal effect; % is scaled to controls: 0 for no effect and ±100 for the full control effect; nearly all actives have a fitted effect of over 55% in size
#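 Screening of the MLSMR collection measured strand separation of a quenched forked DNA duplex (100 nM) by 20 nM WRN with 2 mM ATP, all final. Compounds were preincubated with enzyme 15 min at room temperature.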
# POLH inh: qHTS for Inhibitors of Polymerase Eta. DNA polymerase eta (Homo sapiens), Q9Y253. recombinant Pol eta, fluorescent DNA replication assay. Potency, µM (titrated, usually from 114 µM), for inactives: at the top dose activity change, negative = inhibition, usual class: inhibitors. actives 1.2% (n = 390,000). AID 588591, 2011; also: potency is read from the fitted curve at half-maximal effect; % is scaled to controls: 0 for no effect and ±100 for the full control effect
#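 Fluorescent replication assay: 50 nM final substrate added after a 15 min room-temperature compound preincubation with 10 nM enzyme. Signal taken at 0 min and again at 10 min.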
# Pol iota inh: qHTS for Inhibitors of Polymerase Iota | DNA polymerase iota (Homo sapiens), Q9UNA4 | Potency, µM (highest dose often 115 µM), without a hit: top-dose activity, negative = inhibition, actives largely listed as inhibitors | Pol iota fluorescent replication assay, 10 min | actives 1% (n = 390,000); also: potency is read from the fitted curve at half-maximal effect
#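 Fluorescent replication assay read twice, at 0 min and 10 min after adding 50 nM (final) substrate. Enzyme (10 nM) and compounds were first incubated 15 min at room temperature; enzyme-free buffer wells were negative controls.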
# POLB inh: qHTS Assay for Inhibitors of DNA Polymerase Beta. P06746. Potency, µM (top dose mostly 114 µM), for inactives: top-dose activity change, negative = inhibition, hits mostly inhibitors. actives 1.3% (n = 340,000). AID 485314, 2010. Pol beta primer extension/strand displacement, fluorescence kinetic; also: potency is read from the fitted curve at half-maximal effect; % is scaled to controls: 0 for no effect and ±100 for the full control effect
#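 Preincubation: enzyme (10 nM) with compound, 15 min, RT. Reaction: substrate added to 50 nM final. Reads: 0 and 10 min. Analysis: normalized, Hill fit.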
# PI5P4Ka inh: qHTS for Inhibitors of phosphatidylinositol 5-phosphate 4-kinase (PI5P4K); Phosphatidylinositol 5-phosphate 4-kinase type-2 alpha (Homo sapiens), P48426; PI5P4Kalpha enzyme, ADP-Glo luminescence, 60 min; active compounds read low; max response, %; actives 1.2% (n = 330,000); AID 652105, 2013; active = max response of -50% or lower; inconclusive = between -30% and -50%; inactive = -30% or higher; also: value at the top dose of about 77 µM; % is scaled to controls: 0 for no effect and ±100 for the full control effect
# Target sequence (P48426 whole entry, looked up): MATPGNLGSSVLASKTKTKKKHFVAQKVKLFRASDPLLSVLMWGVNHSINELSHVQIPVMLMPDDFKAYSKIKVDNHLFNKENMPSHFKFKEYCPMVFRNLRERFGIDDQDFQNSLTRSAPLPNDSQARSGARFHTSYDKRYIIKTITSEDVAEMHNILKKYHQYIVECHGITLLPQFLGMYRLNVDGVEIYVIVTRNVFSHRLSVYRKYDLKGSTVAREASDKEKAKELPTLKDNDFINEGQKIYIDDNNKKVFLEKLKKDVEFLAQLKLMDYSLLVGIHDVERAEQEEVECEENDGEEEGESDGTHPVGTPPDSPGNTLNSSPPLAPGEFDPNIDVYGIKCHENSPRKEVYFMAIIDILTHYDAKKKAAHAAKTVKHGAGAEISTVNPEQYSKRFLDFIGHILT
#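 ADP-Glo luminescence end-point read after a 60 min room-temperature kinase reaction of PI5P4Kalpha plus substrate, initiated with ATP at 5 microM final. Buffer: 0.038 M HEPES pH 7.4, EGTA, 0.1% CHAPS, 5% DMSO.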
# Pol kappa inh: qHTS for Inhibitors of Polymerase Kappa; DNA polymerase kappa (Homo sapiens), Q9UBT6; purified Pol kappa, fluorescent DNA synthesis assay, 10 min; Potency, µM (top dose mostly 107 µM), without a hit: at the top dose activity, negative = inhibition, hits mostly inhibitors; actives 0.53% (n = 400,000); also: potency is read from the fitted curve at half-maximal effect; % is scaled to controls: 0 for no effect and ±100 for the full control effect
#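 Enzyme at 10 nM met test compounds for 15 min at room temperature. Substrate addition (50 nM final) began the reaction, which was monitored by fluorescence at 0 and 10 min.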
# Numbers without * were called inactive; ? = inconclusive; . = not tested or not shown; [ ] = dose if it differs, or a comment. Unless noted, calls follow the shape of the dose curve; as a rule, active = well fitted curve in the direction sought with a large enough effect; inconclusive = small, poorly fitted or top-dose-only effect, or another doubt; inactive = no such curve, though single readings can be large; an effect the other way counts as inactive or inconclusive.
SMILES,WRN inhibitor,POLH inh,Pol iota inh,POLB inh,PI5P4Ka inh,Pol kappa inh
CN(C)c1ccc(C=c2c3cc(O)ccc3n3c2cc(-c2ccccc2)[n+]3C)cc1,18µM*,?,50µM*,.,-54*,?
Cc1ccc(SC2=NS(=O)(=O)c3ccccc32)c(C)c1,.,.,-5%,.,.,-16%
O=C(CNC(=O)c1cccc(-n2cccc2)c1)Nc1ccccc1Br,-23%,32µM*,.,.,?,.
Cc1cc(NC(=O)CN2C(=O)NC3(CCCCCC3)C2=O)ccc1Br,7%,-7%,12%,.,-3,-1%
CC(C)c1cc(C(C)C)c(S(=O)(=O)N2CCNCC2)c(C(C)C)c1,5%,-9%,27%,.,11,-5%
CC1CCCN(S(=O)(=O)c2cccc(C(=O)OCC(=O)N(C)Cc3c(F)cccc3Cl)c2)C1 (centres undefined),-10%,-2%,-17%,.,1,-23%
CCCCNC(=O)C1(C)CCCCCN1Cc1cc2ccccc2o1 (centres undefined),-2%[57.1 µM],.,.,.,0,.
CC(=O)N1CCc2c(sc3c2c(=O)n(CCc2ccccc2)c(=O)n3CC(=O)Nc2ccc(C)c(F)c2)C1,.,-6%,-14%,6%,.,1%
CCN1/C(=C/c2cc[n+](CCCS(=O)(=O)[O-])c3ccccc23)Sc2ccccc21,-13%,-5%,?,?,-1,-12%
C=C(C)C1CCC2(C(=O)O)CCC3(C)C(CCC4C5(C)C(C=O)C(O)C(C)(C)C5CCC43C)C12 (centres undefined),-4%[11.6 µM],79µM*,-25%,0%,-54*,-15%
O=C(OCC(=O)N1N=C(c2ccc(Cl)cc2)CC1c1ccco1)c1cncc(Br)c1 (centres undefined),-23%[11.6 µM],45µM*,?,.,-29,?
COc1ccc2oc(C(=O)OCC(=O)NCc3ccco3)c(C)c2c1,-13%,50µM*,?,.,-25,-26%
O=[N+]([O-])c1ccc(O)c(/C=N/NC(=S)Nc2ccc(Cl)cc2Cl)c1,3%[11.6 µM],-26%,?,-19%,-66*,?
Cc1ccc(NC(=O)CN2C(=O)c3ccccc3Sc3ccc(C(=O)N4CCCC4)cc32)cc1,.,?,71µM*,?,.,-7%[60.1 µM]
COc1ccc(NC(=O)COC(=O)C(NC(=O)c2ccc(C)cc2)C(C)C)cn1 (centres undefined),-4%,-30%,49%,.,1,-10%
COc1ccc(/C=N/NC(=O)c2ccc(Br)cc2)cc1Cn1cc(Cl)cn1,?,?,50µM*,?,0,-11%
CCOc1ccccc1NC(=O)COC(=O)CC(NC(N)=O)c1ccc(Cl)cc1 (centres undefined),-16%[57.1 µM],-13%,31%,11%,-3,2%
C=CCn1c(SCc2cc([N+](=O)[O-])cc3c2OCOC3)nc2cc(C(=O)O)ccc2c1=O,-5%,-15%,?,0%,-74*,-7%
Cc1ccccc1NC(=O)CSc1nnc(-c2ccco2)n1N,-12%,-13%,43%,.,-6,4%
CCCCCC[N+](C)(C)CCSSCC[N+](C)(C)CCCCCC,18%,3%,-3%,-2%,-3,18%
O=C(N/N=C1\C(=O)c2cccc3cccc1c23)c1ccc(O)cc1,-20%,?,183%,5.6µM*,-22,-9%
O=C(N/N=C/C=C\c1ccco1)c1cccs1,-5%[11.6 µM],?,25µM*,22µM*,-27,?
CC(C)(C)NC(=O)C(C1CC1)n1c(=O)c(-c2ccco2)nc2ccccc21 (centres undefined),8%,.,.,.,-63*,.
O=C(Nc1ccccc1-c1cn2c(CN3CCNCC3)csc2n1)c1cnc2ccccc2n1,.,.,-29%,.,.,-23%
ClN=C1C=CC=CC1=NCl,?,.,.,.,-77*,.
SMILES,WRN inhibitor,POLH inh,Pol iota inh,POLB inh,PI5P4Ka inh,Pol kappa inh
Oc1ccc2ccccc2c1-c1sc(Nc2ccccc2)n[n+]1-c1ccc(F)cc1,34%,7%,22%,9%,1,-5%
O=C(COC(=O)c1ccc(S(=O)(=O)N2CCCCC2)cc1)NCc1ccco1,3%[11.6 µM],?,?,40µM*,-23,?
O=C(NNC(=O)C1CCC1)c1ccc(F)cc1,10%,-2%,.,.,-2,.
CC12CCC(=O)C=C1CCC1C2CCC2(C)C(c3csc(N)n3)CCC12 (centres undefined),-9%,-4%,43%,.,-8,-5%
COc1cccc(-c2cc(=O)[nH][nH]2)c1,5%,-6%,?,2%,-3,-2%
O=C(Nc1ccccc1Cl)c1c(F)c(F)c(F)c(F)c1F,-33%,-8%,17%,.,1,-14%
CC(=O)C[C@H](O)CC(=O)[C@H]1OC(=O)[C@H](C)C/C=C\Cc2ccccc21,-11%,?,-14%,.,3,-10%
O=C(COC(=O)Cc1n[nH]c(=O)c2ccccc12)Nc1ncc(Cl)cc1Cl,-10%[11.6 µM],79µM*,12%,.,-25,-3%
COc1cccc(OC)c1NC(=O)CN(C)S(=O)(=O)c1ccc2c(c1)OCCO2,1%[57.1 µM],-19%,39%,2%,5,-3%
Cc1cccc(N2C(N)=NC(N)=NC23CCCCC3)c1,17%,3%,-4%,0%,-63*,-11%
COc1cccc(/C=C2/SC(=S)N(CC(=O)Nc3nccs3)C2=O)c1,.,.,-1%,.,.,-9%
O=C(Cc1cccs1)Nc1nnc(Cc2ccc(F)cc2)s1,.,.,.,40µM*,.,.
CCS(=O)(=O)Nc1cc2c3c(c1)CCN3C(=O)CC2,3%[11.6 µM],-15%,25µM*,7%,0,79µM*
O=C1N=c2ccccc2=C1c1sc(NS(=O)(=O)Cc2ccccc2)nc1O,-12%,-17%,?,-4%,-54*,-33%
COc1ccc2nc(NC(=O)c3nc(S(=O)(=O)Cc4ccccc4F)ncc3Cl)sc2c1,.,?,?,5.6µM*,.,?
CCc1ccc(S(=O)(=O)Nc2cccc(-c3ccc(N4CCOCC4)nn3)c2)cc1,.,-22%,14%,1%,.,-2%[60.1 µM]
O=C(COc1ccccc1C(=O)Nc1cccc([N+](=O)[O-])c1)Nc1ccc(Br)cc1,.,.,11%,.,.,6%
O=S(=O)(c1ccc(Br)cc1)c1nc(-c2ccco2)oc1SCc1ccccc1Cl,.,-1%,79µM*,13%,.,?
CCOC(=O)C1(C)CCCCCN1C(=O)c1ccc(OC)c(C(F)(F)F)c1 (centres undefined),-3%,.,.,.,-4,.
CCOc1ccc(C(=O)OCC(=O)NCc2ccco2)cc1OCC,?,?,?,20µM*,?,?
O=C(O)c1cccc(N2C(=O)C3CC=CCC3C2=O)c1 (centres undefined),-3%,13%,1%,-1%,.,-3%
CCOCCCNC(=O)c1ccc(CS(=O)(=O)Cc2ccccc2F)o1,-8%,?,-19%[58.9 µM],2%,.,89µM*
